# Source: ChEMBL document CHEMBL2218924, “A broad activity screen in support of a chemogenomic map for kinase signalling research and drug discovery” (Biochem J, 2013)
# How the values were obtained:
# [1] = molecular target: T1, Serine/threonine-protein kinase haspin (Homo sapiens) (UniProt Q8TF76); details: at 1 µM
# T1 sequence (whole entry): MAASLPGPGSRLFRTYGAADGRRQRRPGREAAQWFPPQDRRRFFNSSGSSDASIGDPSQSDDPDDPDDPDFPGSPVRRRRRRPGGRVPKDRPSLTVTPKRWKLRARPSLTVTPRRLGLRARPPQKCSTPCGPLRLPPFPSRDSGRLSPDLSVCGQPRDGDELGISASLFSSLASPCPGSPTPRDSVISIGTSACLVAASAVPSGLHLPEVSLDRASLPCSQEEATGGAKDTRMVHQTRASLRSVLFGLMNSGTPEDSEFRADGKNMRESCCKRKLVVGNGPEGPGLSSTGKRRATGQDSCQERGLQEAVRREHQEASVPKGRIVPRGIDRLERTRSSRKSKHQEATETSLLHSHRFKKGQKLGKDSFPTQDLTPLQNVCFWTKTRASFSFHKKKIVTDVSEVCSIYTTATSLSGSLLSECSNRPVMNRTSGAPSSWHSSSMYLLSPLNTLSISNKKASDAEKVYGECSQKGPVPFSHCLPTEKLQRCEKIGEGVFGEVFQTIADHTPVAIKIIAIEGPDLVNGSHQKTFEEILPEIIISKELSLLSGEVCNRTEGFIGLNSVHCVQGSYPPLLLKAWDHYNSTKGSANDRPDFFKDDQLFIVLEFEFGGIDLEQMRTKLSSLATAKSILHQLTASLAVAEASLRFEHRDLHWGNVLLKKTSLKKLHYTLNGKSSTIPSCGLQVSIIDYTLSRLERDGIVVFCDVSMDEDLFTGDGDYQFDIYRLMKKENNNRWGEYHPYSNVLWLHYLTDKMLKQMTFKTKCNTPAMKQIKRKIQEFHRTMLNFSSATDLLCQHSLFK
# [2] = molecular target: T1, Serine/threonine-protein kinase haspin (Homo sapiens); details: at 10 µM
# [3] = molecular target: Tyrosine-protein kinase HCK (Homo sapiens) (UniProt P08631); details: at 10 µM
# Chain of Tyrosine-protein kinase HCK (Homo sapiens) (P08631 2-526 limits assumed): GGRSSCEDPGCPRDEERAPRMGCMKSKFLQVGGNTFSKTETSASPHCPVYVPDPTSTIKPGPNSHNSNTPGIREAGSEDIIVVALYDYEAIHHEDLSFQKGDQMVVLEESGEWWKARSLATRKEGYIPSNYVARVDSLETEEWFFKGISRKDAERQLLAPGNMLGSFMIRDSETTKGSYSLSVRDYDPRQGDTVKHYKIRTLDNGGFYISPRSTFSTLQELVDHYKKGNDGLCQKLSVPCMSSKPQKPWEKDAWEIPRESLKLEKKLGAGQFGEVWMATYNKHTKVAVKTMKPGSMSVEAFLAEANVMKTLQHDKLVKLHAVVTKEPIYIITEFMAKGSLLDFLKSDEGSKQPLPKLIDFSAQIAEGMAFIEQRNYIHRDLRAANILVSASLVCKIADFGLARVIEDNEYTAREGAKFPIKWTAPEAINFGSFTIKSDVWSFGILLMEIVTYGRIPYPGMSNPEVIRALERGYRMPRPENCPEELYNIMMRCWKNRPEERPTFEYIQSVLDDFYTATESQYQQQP
# [4] = molecular target: Insulin-like growth factor 1 receptor (Homo sapiens) (UniProt P08069); details: at 10 µM
# Chain of Insulin-like growth factor 1 receptor (Homo sapiens) (P08069 31-736 limits assumed): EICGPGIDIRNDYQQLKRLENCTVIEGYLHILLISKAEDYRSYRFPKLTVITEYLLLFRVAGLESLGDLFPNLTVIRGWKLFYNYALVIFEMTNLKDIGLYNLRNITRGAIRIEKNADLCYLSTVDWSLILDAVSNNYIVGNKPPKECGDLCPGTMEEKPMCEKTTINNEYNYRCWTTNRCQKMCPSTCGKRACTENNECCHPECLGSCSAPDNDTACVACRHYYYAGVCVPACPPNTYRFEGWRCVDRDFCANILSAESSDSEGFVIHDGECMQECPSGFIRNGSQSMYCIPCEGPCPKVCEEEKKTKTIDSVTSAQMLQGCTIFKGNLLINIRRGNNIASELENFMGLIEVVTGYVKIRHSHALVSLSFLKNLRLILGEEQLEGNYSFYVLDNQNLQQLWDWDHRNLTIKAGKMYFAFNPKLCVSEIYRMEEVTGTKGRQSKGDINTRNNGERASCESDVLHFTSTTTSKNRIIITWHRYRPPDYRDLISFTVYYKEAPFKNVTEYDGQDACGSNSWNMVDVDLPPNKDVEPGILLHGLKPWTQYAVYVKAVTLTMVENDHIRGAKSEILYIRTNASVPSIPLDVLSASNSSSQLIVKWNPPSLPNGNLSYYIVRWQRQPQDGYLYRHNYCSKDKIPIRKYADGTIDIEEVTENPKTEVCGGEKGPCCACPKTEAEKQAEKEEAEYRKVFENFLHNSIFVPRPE
# Chain of Insulin-like growth factor 1 receptor (Homo sapiens) (P08069 741-1367 limits assumed): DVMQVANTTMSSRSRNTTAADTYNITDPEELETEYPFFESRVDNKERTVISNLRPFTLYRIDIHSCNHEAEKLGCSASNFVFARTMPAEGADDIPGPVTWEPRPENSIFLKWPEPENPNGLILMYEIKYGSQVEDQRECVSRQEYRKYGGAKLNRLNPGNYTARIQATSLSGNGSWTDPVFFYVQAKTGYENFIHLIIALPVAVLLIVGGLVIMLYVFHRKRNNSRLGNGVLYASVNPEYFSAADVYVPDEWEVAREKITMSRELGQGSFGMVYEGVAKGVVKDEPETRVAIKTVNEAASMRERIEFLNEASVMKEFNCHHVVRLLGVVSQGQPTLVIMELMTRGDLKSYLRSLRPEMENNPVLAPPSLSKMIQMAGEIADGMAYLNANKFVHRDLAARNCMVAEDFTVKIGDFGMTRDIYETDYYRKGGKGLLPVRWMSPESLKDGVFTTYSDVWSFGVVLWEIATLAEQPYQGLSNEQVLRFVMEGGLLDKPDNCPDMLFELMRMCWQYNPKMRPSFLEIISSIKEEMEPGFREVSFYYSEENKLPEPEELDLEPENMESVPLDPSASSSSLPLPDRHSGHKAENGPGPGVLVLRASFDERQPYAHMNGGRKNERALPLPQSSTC
# [5] = molecular target: T2, Protein kinase C zeta type (Homo sapiens) (UniProt Q05513); details: at 10 µM
# T2 sequence (whole entry): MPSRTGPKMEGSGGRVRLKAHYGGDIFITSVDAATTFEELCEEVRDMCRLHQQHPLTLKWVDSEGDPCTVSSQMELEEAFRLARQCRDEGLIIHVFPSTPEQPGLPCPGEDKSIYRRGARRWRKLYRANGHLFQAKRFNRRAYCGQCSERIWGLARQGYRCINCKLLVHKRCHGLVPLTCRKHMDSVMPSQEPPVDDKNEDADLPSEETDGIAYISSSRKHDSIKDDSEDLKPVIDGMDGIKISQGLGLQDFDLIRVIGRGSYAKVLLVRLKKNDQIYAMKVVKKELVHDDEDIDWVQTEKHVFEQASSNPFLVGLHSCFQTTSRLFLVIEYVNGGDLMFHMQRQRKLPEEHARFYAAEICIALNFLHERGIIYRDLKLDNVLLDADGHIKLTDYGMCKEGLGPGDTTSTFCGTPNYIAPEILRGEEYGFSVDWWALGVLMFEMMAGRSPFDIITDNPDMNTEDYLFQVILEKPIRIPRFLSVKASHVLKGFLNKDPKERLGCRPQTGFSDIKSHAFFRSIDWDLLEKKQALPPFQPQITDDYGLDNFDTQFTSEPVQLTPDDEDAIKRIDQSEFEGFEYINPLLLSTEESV
# [6] = molecular target: Protein kinase C eta type (Homo sapiens) (UniProt P24723); details: at 1 µM
# Chain of Protein kinase C eta type (Homo sapiens) (P24723 whole entry): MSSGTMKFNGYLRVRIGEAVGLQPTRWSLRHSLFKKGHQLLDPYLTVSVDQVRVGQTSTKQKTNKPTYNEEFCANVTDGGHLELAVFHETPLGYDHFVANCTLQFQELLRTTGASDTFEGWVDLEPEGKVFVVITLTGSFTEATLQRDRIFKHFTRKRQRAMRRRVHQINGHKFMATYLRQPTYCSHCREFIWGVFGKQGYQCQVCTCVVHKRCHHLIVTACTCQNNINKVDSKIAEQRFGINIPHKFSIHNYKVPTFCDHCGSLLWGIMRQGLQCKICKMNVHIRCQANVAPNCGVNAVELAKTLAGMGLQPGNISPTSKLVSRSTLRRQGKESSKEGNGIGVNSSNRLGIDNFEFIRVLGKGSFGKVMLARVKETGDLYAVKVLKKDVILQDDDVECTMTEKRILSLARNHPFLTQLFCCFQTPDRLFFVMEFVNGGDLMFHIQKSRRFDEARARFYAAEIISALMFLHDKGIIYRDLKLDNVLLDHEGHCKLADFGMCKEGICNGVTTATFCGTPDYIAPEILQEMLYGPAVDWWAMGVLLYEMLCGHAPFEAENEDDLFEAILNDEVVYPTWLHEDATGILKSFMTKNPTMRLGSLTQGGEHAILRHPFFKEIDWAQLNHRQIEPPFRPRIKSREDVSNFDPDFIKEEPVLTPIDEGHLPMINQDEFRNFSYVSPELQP
# [7] = molecular target: Protein kinase C eta type (Homo sapiens) (UniProt P24723); details: at 10 µM
# [8] = molecular target: Protein kinase C theta type (Homo sapiens) (UniProt Q04759); details: at 1 µM
# Chain of Protein kinase C theta type (Homo sapiens) (Q04759 whole entry, looked up): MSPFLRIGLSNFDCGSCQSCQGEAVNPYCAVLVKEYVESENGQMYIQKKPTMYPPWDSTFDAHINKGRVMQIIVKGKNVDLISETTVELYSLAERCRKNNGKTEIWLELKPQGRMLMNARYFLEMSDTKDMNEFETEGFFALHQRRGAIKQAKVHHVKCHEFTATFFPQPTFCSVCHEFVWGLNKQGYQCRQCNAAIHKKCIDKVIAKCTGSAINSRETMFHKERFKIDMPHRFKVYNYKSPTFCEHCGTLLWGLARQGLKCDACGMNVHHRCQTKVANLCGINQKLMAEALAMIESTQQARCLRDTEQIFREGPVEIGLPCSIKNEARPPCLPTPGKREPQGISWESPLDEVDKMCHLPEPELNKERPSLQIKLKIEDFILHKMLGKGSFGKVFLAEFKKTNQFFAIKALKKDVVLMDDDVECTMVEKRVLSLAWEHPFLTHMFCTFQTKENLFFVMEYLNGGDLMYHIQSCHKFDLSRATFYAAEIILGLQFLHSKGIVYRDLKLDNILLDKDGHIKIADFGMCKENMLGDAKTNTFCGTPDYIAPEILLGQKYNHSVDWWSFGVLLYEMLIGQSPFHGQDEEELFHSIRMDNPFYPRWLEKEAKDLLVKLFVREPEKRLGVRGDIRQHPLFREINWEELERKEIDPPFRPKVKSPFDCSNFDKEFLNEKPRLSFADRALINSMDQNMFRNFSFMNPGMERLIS
# [9] = molecular target: Protein kinase C theta type (Homo sapiens) (UniProt Q04759); details: at 10 µM
# [10] = molecular target: T3, Serine/threonine-protein kinase D1 (Homo sapiens) (UniProt Q15139); details: at 1 µM
# T3 sequence (whole entry): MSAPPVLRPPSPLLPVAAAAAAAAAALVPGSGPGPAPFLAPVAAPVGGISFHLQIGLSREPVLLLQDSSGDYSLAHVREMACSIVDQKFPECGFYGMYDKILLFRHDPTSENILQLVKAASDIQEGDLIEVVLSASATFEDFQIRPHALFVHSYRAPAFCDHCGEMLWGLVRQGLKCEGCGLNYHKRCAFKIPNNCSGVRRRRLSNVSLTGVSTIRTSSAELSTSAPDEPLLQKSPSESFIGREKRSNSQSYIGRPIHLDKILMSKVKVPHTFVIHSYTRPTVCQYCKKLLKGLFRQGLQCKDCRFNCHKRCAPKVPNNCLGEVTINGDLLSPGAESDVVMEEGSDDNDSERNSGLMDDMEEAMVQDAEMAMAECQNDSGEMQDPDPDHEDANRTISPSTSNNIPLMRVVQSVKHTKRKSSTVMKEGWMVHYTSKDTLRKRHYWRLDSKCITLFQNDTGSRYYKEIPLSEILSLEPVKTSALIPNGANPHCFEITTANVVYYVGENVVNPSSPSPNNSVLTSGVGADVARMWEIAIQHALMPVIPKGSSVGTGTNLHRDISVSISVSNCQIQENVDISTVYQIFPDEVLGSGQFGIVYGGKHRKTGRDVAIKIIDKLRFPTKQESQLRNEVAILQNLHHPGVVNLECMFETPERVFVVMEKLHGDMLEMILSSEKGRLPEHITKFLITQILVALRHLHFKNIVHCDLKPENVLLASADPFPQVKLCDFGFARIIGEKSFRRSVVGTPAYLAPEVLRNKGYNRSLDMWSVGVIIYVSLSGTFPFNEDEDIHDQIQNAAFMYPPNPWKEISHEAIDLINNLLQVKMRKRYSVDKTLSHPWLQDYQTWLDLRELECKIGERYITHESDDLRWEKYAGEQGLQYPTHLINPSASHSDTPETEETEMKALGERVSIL
# [11] = molecular target: T3, Serine/threonine-protein kinase D1 (Homo sapiens); details: at 10 µM
# [12] = molecular target: Tyrosine-protein kinase HCK (Homo sapiens) (UniProt P08631); details: at 1 µM
# [13] = molecular target: Insulin-like growth factor 1 receptor (Homo sapiens) (UniProt P08069); details: at 1 µM
# [14] = molecular target: T4, Protein kinase C iota type (Homo sapiens) (UniProt P41743); details: at 10 µM
# T4 sequence (whole entry): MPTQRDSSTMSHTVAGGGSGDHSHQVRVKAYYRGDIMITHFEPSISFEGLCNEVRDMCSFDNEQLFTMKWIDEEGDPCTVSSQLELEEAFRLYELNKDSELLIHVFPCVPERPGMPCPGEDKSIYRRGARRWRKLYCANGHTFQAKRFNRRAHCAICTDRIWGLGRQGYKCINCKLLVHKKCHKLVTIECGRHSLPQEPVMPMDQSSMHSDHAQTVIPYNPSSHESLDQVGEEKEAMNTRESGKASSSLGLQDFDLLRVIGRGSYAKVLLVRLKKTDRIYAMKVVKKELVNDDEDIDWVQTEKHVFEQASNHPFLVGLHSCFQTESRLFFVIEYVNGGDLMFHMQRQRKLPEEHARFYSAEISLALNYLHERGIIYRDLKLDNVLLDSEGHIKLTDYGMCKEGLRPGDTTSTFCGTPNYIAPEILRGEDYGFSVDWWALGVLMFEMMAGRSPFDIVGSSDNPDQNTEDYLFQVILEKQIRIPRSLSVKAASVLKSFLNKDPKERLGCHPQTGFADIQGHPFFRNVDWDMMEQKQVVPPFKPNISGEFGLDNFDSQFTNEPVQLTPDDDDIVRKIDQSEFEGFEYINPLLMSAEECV
# [15] = molecular target: Tyrosine-protein kinase HCK (Homo sapiens) (UniProt P08631); details: at 1 µM; remark: listed apart in the source
# [16] = molecular target: Tyrosine-protein kinase HCK (Homo sapiens) (UniProt P08631); details: at 10 µM; remark: listed apart in the source
# [17] = molecular target: T4, Protein kinase C iota type (Homo sapiens); details: at 1 µM
# [18] = molecular target: T5, Serine/threonine-protein kinase D2 (Homo sapiens) (UniProt Q9BZL6); details: at 10 µM
# T5 sequence (whole entry): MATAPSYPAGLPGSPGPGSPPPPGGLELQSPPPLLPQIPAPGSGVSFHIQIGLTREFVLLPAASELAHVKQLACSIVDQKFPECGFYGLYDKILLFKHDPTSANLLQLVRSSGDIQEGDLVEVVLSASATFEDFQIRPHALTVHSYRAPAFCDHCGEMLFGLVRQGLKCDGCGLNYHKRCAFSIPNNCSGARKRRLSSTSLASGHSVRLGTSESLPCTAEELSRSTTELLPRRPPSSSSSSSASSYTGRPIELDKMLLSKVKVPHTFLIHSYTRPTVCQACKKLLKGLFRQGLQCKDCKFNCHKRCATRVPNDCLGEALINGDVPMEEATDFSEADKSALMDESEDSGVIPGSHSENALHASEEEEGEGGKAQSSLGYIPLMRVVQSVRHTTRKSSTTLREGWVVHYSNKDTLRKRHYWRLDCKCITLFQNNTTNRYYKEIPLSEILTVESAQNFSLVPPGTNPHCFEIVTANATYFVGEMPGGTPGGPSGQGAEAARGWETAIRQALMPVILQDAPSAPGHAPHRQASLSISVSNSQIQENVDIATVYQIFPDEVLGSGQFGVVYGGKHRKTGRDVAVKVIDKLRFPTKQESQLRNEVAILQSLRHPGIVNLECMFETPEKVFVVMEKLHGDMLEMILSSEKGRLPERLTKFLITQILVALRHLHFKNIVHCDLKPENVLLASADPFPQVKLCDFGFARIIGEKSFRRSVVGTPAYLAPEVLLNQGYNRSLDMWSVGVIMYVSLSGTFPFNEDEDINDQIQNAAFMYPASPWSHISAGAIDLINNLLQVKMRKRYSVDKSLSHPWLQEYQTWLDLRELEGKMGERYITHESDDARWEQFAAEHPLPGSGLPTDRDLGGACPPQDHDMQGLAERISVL
structure (smiles),measurement,setting,value
O=C1Cc2c([nH]c3ccc(Br)cc23)-c2ccccc2N1,residual activity,[1],60%
same,residual activity,[2],44%
same,residual activity,[3],28%
same,residual activity,[4],141%
same,residual activity,[5],92%
same,residual activity,[6],72%
same,residual activity,[7],94%
same,residual activity,[8],49%
same,residual activity,[9],31%
same,residual activity,[10],99%
same,residual activity,[11],80%
O=c1cc(N2CCOCC2)oc2c(-c3ccccc3)cccc12,residual activity,[2],54%
same,residual activity,[12],66%
same,residual activity,[3],58%
same,residual activity,[13],133%
same,residual activity,[7],66%
same,residual activity,[14],63%
COc1ccc(COc2ccc(Cc3cnc(N)nc3N)cc2OC)cc1,residual activity,[3],65%
same,residual activity,[13],128%
same,residual activity,[4],133%
same,residual activity,[10],81%
same,residual activity,[11],77%
NCCNc1ncc(C(N)=O)c(Nc2cccc(C(F)(F)F)c2)n1,residual activity,[1],44%
same,residual activity,[2],7%
same,residual activity,[12],78%
same,residual activity,[3],22%
same,residual activity,[15],64%
same,residual activity,[16],14%
same,residual activity,[13],127%
same,residual activity,[5],112%
same,residual activity,[10],35%
same,residual activity,[11],8%
COc1ccc(-c2cnc3c(-c4ccsc4)cnn3c2)cc1,residual activity,[1],95%
same,residual activity,[2],83%
same,residual activity,[12],59%
same,residual activity,[3],76%
same,residual activity,[13],134%
same,residual activity,[7],76%
same,residual activity,[17],81% (inactive)
same,residual activity,[14],77%
same,residual activity,[10],84%
same,residual activity,[11],97%
Nc1nccc(-c2c(-c3ccc(F)cc3)ncn2C2CCNCC2)n1,residual activity,[1],54%
same,residual activity,[2],36%
same,residual activity,[3],53%
same,residual activity,[16],43%
same,residual activity,[4],120%
same,residual activity,[6],114%
same,residual activity,[7],70%
same,residual activity,[10],46%
same,residual activity,[11],3%
same,residual activity,[18],49%
COc1cc2ncnc(Nc3cccc(Cl)c3)c2cc1OC,residual activity,[12],48%
same,residual activity,[3],13%
same,residual activity,[15],40%
same,residual activity,[16],4%
same,residual activity,[13],111%
same,residual activity,[5],110%
same,residual activity,[6],110%
same,residual activity,[7],108%
same,residual activity,[8],105%
same,residual activity,[9],101%
same,residual activity,[10],110%
same,residual activity,[11],73%
O=C1Cc2c([nH]c3ccc([N+](=O)[O-])cc23)-c2ccccc2N1,residual activity,[12],41%
same,residual activity,[3],28%
same,residual activity,[15],81%
same,residual activity,[16],81%
same,residual activity,[4],123%
Cc1cc(C)c(/C=C2\C(=O)Nc3ccccc32)[nH]1,residual activity,[1],100%
same,residual activity,[2],77%
same,residual activity,[12],60%
same,residual activity,[3],25%
same,residual activity,[15],63%
same,residual activity,[16],40%
same,residual activity,[8],103%
same,residual activity,[10],78%
